Experimental data as given in PubChem BioAssay (NCATS).
Unmarked numbers belong to inactive results. The rule behind the calls is not given here.

What follows are compounds tested on HIV-1 nucleocapsid protein NCp7 (binding to TG oligonucleotide) (assay: HIV Nucleocapsid (AID 346;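 note: potency is for inhibitors that block NC binding and lower polarization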)). Conditions: HIV-1 NC / fluorescein-TGTGTGTG probe, fluorescence polarization.
Summary of the method: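 Fluorescence polarization binding of 100 nM HIV-1 NC to 10 nM fluorescein-labelled TG4xF oligonucleotide. Buffer was Hepes pH 7.5 with 250mM NaCl, 1uM ZnCl2, TCEP and 2-mercaptoethanol. Compounds were incubated 1 hr at room temperature before the read.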
Potency is the fitted concentration of half-maximal effect.

Row | Structure (SMILES) | Potency
1 | CC(=O)N1CCC[C@@]2(CCN(c3ccncc3)C2)C1 | > 20 µM
2 | N#Cc1cccc(-c2cncnc2-n2ccnc2)c1 | > 20 µM
3 | CN(Cc1ccco1)c1cc(-c2ccc3c(c2)OCO3)ncn1 | > 20 µM
4 | CCNc1ncc2nc(-c3cn(C)c4ccccc34)c(=O)n(CCC#N)c2n1 | > 20 µM
5 | COc1ccc(CNc2cc(-c3cccc(C#N)c3)ncn2)c(OC)c1 | > 20 µM
6 | COc1ccc(-c2nc3cnc(N4CCN(C)CC4)nc3n(-c3ccc(OC)cc3)c2=O)cc1 | > 20 µM
7 | Cn1cc(-c2nc3cncnc3n(CCN)c2=O)c2ccccc21 | > 20 µM
8 | CCNc1ncc2nc(C)c(=O)n(CCOC)c2n1 | > 20 µM
9 | Cc1ccccc1-c1nc(N2CCOCC2)c2ccccc2n1 | > 20 µM
10 | CN(C)C(=O)c1ccc(-c2cncnc2NCc2cccnc2)cc1 | > 20 µM
11 | COc1ccccc1-c1ccc2ncnc(NCc3ccccc3)c2c1 | > 20 µM
12 | COc1ccc(Oc2ncc3nc(-c4cccc(C#N)c4)c(=O)n(CCC#N)c3n2)cc1 | > 20 µM
13 | COC(=O)N1CCC2(CCCN(C(=O)Nc3cccc(F)c3)C2)CC1 | > 20 µM
14 | Cc1nc2cnc(OCc3ccccc3)nc2n(C)c1=O | > 20 µM
15 | Cc1noc(C)c1-c1cc(N(C)Cc2ccco2)ncn1 | > 20 µM
16 | COCCn1c(=O)c(-c2ccccc2)nc2cnc(N(C)C)nc21 | > 20 µM
17 | COc1ccccc1CN1CCCC2(CCN(C(=O)c3cccc(F)c3)CC2)C1 | > 20 µM
18 | CN(C)c1ccc(-c2ccc3ncnc(NCc4ccccc4)c3c2)cc1 | > 20 µM
19 | CN1CCN(c2ncc3nc(-c4cccs4)c(=O)n(Cc4cccs4)c3n2)CC1 | > 20 µM
20 | O=c1c(-c2cc(F)cc(F)c2)nc2cnc(N3CCNCC3)nc2n1-c1ccccc1 | > 20 µM

Row | Structure (SMILES) | Potency
21 | Cc1noc(C)c1C(=O)N1CCC2(CC1)CN(c1cccc(-c3ccccc3)c1)C2 | > 20 µM
22 | COCCn1c(=O)cnc2cnc(Nc3ccccc3)nc21 | > 4 µM
23 | COc1ccc(CNc2nc(-c3cccc(C#N)c3)nc3ccccc23)c(OC)c1 | > 20 µM
24 | Cc1noc(C)c1C(=O)N1CCC2(CCN(C(=O)Nc3ccccc3)CC2)CC1 | > 20 µM
25 | CS(=O)(=O)N1CCC[C@@]2(CCN(c3ncccn3)C2)C1 | > 20 µM
26 | CN(Cc1ccco1)c1cc(-c2cccc(NS(C)(=O)=O)c2)ncn1 | > 20 µM
27 | O=C(c1cccc(F)c1)N1CCC2(CC1)CCN(c1cccc(-c3ccccc3)c1)CC2 | > 20 µM
28 | O=C(c1cc(C(F)(F)F)cc(C(F)(F)F)c1)N1CCC[C@@]2(CCN(c3ccccn3)C2)C1 | > 20 µM
29 | O=C(c1csnn1)N1CCC2(CCN(Cc3cc(C(F)(F)F)cc(C(F)(F)F)c3)CC2)CC1 | > 20 µM
30 | O=C(Nc1ccccc1)N1CC[C@@]2(CCCN(C(=O)c3ccco3)C2)C1 | > 20 µM
31 | COc1ncc2nc(-c3ccc(Cl)cc3)c(=O)n(Cc3cccs3)c2n1 | > 20 µM
32 | O=c1c(-c2ccccc2)nc2cnc(N3CCOCC3)nc2n1C[C@H]1CCCO1 | > 20 µM
33 | COc1ccc(NC(=O)N2CC3(CCN(C(=O)c4ccco4)CC3)C2)cc1 | > 20 µM
34 | CN(Cc1ccco1)c1ncncc1-c1cccc(NS(C)(=O)=O)c1 | > 20 µM
35 | COc1ccc(-c2nc3cnc(Oc4cccc(Cl)c4)nc3n(C3CC3)c2=O)cc1 | > 20 µM
36 | c1cncc(CNc2cc(-c3ccoc3)ncn2)c1 | > 20 µM
37 | CN(C)C(=O)c1ccc(-c2cc(NCc3cccs3)ncn2)cc1 | > 20 µM
38 | O=C(c1cccc(F)c1)N1CCC[C@@]2(CCN(Cc3ccncc3)C2)C1 | > 20 µM
39 | COc1ccc(C(=O)N2CCC3(CC2)CN(C(=O)Nc2cccc(C#N)c2)C3)cc1 | > 20 µM
40 | CNc1nc(-c2ccccc2CN(C)C)nc2ccccc12 | > 20 µM
